# Assay: compound effects on differentiated 3T3-L1 adipocyte viability – cell-based, 3T3-L1 adipocytes, calcein-AM fluorescence, 48 h, basal, profiling panel (AID 1163)
# Details: 3T3-L1 adipocytes viability, higher = more signal
# Note: test concentration not given here.
row,Structure (SMILES),z-score
1,Cc1ccc(N2C(=O)c3ccccc3[C@@H](C(=O)NC3CC3)[C@@H]2c2ccc(CO)cc2)nc1,0.516
2,O=C1C[C@@](C(=O)NCC(F)(F)F)(c2ccc([N+](=O)[O-])cc2)[C@@H](c2ccc(CO)cc2I)N1C1CCCCC1,0.665
3,Cc1ccc(S[C@]2(C(=O)NCCCN(C)C)CC(=O)N(Cc3cc(C(F)(F)F)cc(C(F)(F)F)c3)[C@@H]2c2ccc(CO)cc2)cc1,0.374
4,C=C(COC)/C(=C/C[C@@H](OC(=O)c1ccncc1)c1ccc(CO)o1)c1cc(C(=O)OC)ccc1OC,-0.766
5,C=C[C@H](OC)[C@@H](OC(=O)Nc1ccc(OC)cc1)c1ccc(O)c(F)c1,-0.501
6,COCCOC(=O)N1C(=O)[C@@]2(c3cc(C#CC4(O)CCCCCC4)ccc31)[C@H](c1ccccc1OCCO)N1[C@H](c3ccccc3)[C@H](c3ccccc3)OC(=O)[C@H]1[C@@H]2C(=O)N1CCN(c2ncccn2)CC1,-0.464
7,C=CC(=C)[C@H]1Oc2ccccc2S(=O)(=O)N2CCC[C@@H]12,0.0997
8,[N-]=[N+]=Nc1ccccc1[C@@H]1OC(c2ccc(OCCCO)cc2)=N[C@]1(Cc1ccccc1)C(=O)N1CCOCC1,-1.63
9,COCCOC(=O)N1C(=O)[C@@]2(c3cc(C#CCCO)ccc31)[C@H](C(N)=O)[C@H]1C(=O)O[C@H](c3ccccc3)[C@H](c3ccccc3)N1[C@@H]2c1ccc(O)cc1,0.24
10,C=C(C(=O)CC[C@@H](OC(=O)c1cccnc1)c1ccccc1OCCO)C(C)C,0.909
11,C=CCNC(=O)[C@H]1[C@@H]2C(=O)O[C@@H](c3ccccc3)[C@@H](c3ccccc3)N2[C@@H](c2ccccc2OCCO)[C@]12C(=O)Nc1ccc(C#CCC(C(=O)OC)C(=O)OC)cc12,-0.72

# Assay: compound effects on hepatocellular carcinoma cell viability – HepG2, calcein-AM fluorescence, 48 h, basal, profiling panel (AID 1164)
# Details: higher = more signal
row,Structure (SMILES),z-score
1,CC(C)[Si]1(C(C)C)O[C@@H](c2ccccc2)c2cc(-c3ccc(-c4ccc(Cl)c(Cl)c4)o3)nc(-c3ccccc3)c21,0.428
2,OCCCC1=CC(c2cccs2)N(Cc2cc3c(cc2Br)OCO3)CC1 (stereo unspecified),0.145
3,CCOC(=O)C[C@H]1[C@H](OC(=O)c2ccc(C(=O)c3ccccc3)cc2)[C@@H](NC(=O)c2ccc3ccccc3c2)c2cc(OCCCO)ccc2N1C(=O)Cc1ccc(OC)cc1,0.294
4,C=C(CC1([C@@H](NP(=O)(c2ccccc2)c2ccccc2)[C@H]2C[C@@H]2CCCC)CC1)c1ccccc1,-0.721
5,COc1cc(COC(C)=O)ccc1OC(C)=O,1.5
6,C=C(CCCC)/C(=C/C[C@@H](OC(=O)c1ccncc1)c1ccc(OCCO)cc1)c1cc(C(=O)OC)ccc1OC,1.86
7,C=C(CCCC)C(=O)CC[C@@H](OC(=O)c1ccccc1-c1ccccc1C(=O)O)c1ccc(OCCO)cc1,0.515
8,COCCOC(=O)N1C(=O)[C@@]2(c3cc(C#CCC(C(=O)OC)C(=O)OC)ccc31)[C@H](C(=O)Nc1nc3ccccc3s1)[C@H]1C(=O)O[C@H](c3ccccc3)[C@H](c3ccccc3)N1[C@@H]2c1ccccc1OCCO,1.31
9,NC(=O)N1C(=O)C2C(C1=O)C1C=C(c3ccc(CO)cc3)C2C(c2cccs2)N1Cc1cccc(OC(F)(F)F)c1 (stereo unspecified),0.0764
10,COCCOC(=O)N1C(=O)[C@@]2(c3cc(C#CCNC(N)=O)ccc31)[C@H](C(=O)N1CCN(c3ncccn3)CC1)[C@H]1C(=O)O[C@H](c3ccccc3)[C@H](c3ccccc3)N1[C@@H]2c1ccc(OCCO)cc1,0.548
11,CCCc1cc2c(n1Cc1cc(F)cc(F)c1)C(C)C1CN(C(=O)c3ccccc3)C(C)(C(=O)OC)C21 (stereo unspecified),-0.237
12,CCCC[C@@H]1C[C@H]1[C@@H](NC(=O)c1ccco1)c1ccc(-c2ccccc2)cc1,-1.05
13,C=CC[C@@]12N=C(c3ccc(OCCCO)cc3)O[C@@H]1c1ccccc1N(C)C2=O,-1.33
14,COC(=O)[C@@]1(Cc2ccccc2)N=C(c2ccc(OCCCO)cc2)O[C@H]1c1ccccc1,-1.69
15,COc1cccc(-c2cccc(=O)o2)c1,-0.834
16,C=C[C@H](CO[Si](CC)(CC)CC)N(Cc1ccc(OC(C)=O)c(OC)c1)S(=O)(=O)c1ccc(Br)cc1,-4.67
17,NC(=O)NCC#Cc1ccc2c(c1)[C@]1(C(=O)N2)[C@H](c2ccc(O)cc2)N2[C@H](c3ccccc3)[C@H](c3ccccc3)OC(=O)[C@H]2[C@@H]1C(=O)O,0.829
18,COC(=O)C[C@H]1O[C@]2(C(=O)N(C)c3ccccc32)[C@@H](C)[C@@H]1[Si](C)(C)F,1.21

row,Structure (SMILES),z-score
1,O=C1C2C=CC(C(O)c3cc(C(F)(F)F)cc(C(F)(F)F)c3)N(n3cnnc3)C2C(=O)N1Cc1ccccc1 (stereo unspecified),-0.167
2,Cc1nc2cc(Br)ccc2c(=O)o1,0.368
3,C=C(CCCC)/C(=C/C[C@@H](OC(C)=O)c1ccc(OCCO)cc1)c1cnc2ccccc2c1,1.12
4,COc1cc2c(cc1O)C(C1CC1)N(Cc1sc3ccccc3c1Cl)CC2 (stereo unspecified),-4.15
5,COc1cc2c(cc1O)C(c1cccs1)N(C)CC2 (stereo unspecified),0.448
6,CN1C=C(C(=O)OCCS(C)(=O)=O)C(C(=O)OCCS(C)(=O)=O)=CC(c2ccc(CO)cc2)=CC1C1CC1 (stereo unspecified),1.28
7,Cc1ccc(N2C(=O)c3ccccc3[C@@H](C(=O)NC3CC3)[C@@H]2c2ccc(CO)cc2)nc1,-0.774
8,O=C1C[C@@](C(=O)NCC(F)(F)F)(c2ccc([N+](=O)[O-])cc2)[C@@H](c2ccc(CO)cc2I)N1C1CCCCC1,-0.644
9,Cc1ccc(S[C@]2(C(=O)NCCCN(C)C)CC(=O)N(Cc3cc(C(F)(F)F)cc(C(F)(F)F)c3)[C@@H]2c2ccc(CO)cc2)cc1,-0.767
10,C=C(COC)/C(=C/C[C@@H](OC(=O)c1ccncc1)c1ccc(CO)o1)c1cc(C(=O)OC)ccc1OC,0.466
11,C=C[C@H](OC)[C@@H](OC(=O)Nc1ccc(OC)cc1)c1ccc(O)c(F)c1,-0.322
12,COCCOC(=O)N1C(=O)[C@@]2(c3cc(C#CC4(O)CCCCCC4)ccc31)[C@H](c1ccccc1OCCO)N1[C@H](c3ccccc3)[C@H](c3ccccc3)OC(=O)[C@H]1[C@@H]2C(=O)N1CCN(c2ncccn2)CC1,1.4
13,C=CC(=C)[C@H]1Oc2ccccc2S(=O)(=O)N2CCC[C@@H]12,-1.23
14,[N-]=[N+]=Nc1ccccc1[C@@H]1OC(c2ccc(OCCCO)cc2)=N[C@]1(Cc1ccccc1)C(=O)N1CCOCC1,-0.404
15,COCCOC(=O)N1C(=O)[C@@]2(c3cc(C#CCCO)ccc31)[C@H](C(N)=O)[C@H]1C(=O)O[C@H](c3ccccc3)[C@H](c3ccccc3)N1[C@@H]2c1ccc(O)cc1,-0.05
16,C=C(C(=O)CC[C@@H](OC(=O)c1cccnc1)c1ccccc1OCCO)C(C)C,-0.599
17,C=CCNC(=O)[C@H]1[C@@H]2C(=O)O[C@@H](c3ccccc3)[C@@H](c3ccccc3)N2[C@@H](c2ccccc2OCCO)[C@]12C(=O)Nc1ccc(C#CCC(C(=O)OC)C(=O)OC)cc12,-0.845

# — PubChem BioAssay
